Results on eleven molecules are retold here after paper PMC11062922 (Nature Chemical Biology, 2023).

Read-outs that look alike come from different tables or passages of the source.

One assay has as its system AAK1. Further details: species or system human, MV4-11 + K-562 + COLO205 + SK-N-BE2 + OVCAR-8. The note with it: read-out: apparent Kd, n = 1.
A further assay has as its target Q6ZSR9 (human, UniProt Q6ZSR9). Further details: species or system MV4-11 + K-562 + COLO205 + SK-N-BE2 + OVCAR-8. The settings on record: read-out: apparent Kd, compound concentrations: 100 nM and 1000 nM (sheet 'Samples'), n = 1.
For another assay, the system named is CLK1. Further details: species or system human, MV4-11 + K-562 + COLO205 + SK-N-BE2 + OVCAR-8. The settings on record: read-out: apparent Kd, compound concentrations: 100 nM and 1000 nM (sheet 'Samples'), n = 1.
Another assay has as its system CLK4. On the set-up: species or system human, MV4-11 + K-562 + COLO205 + SK-N-BE2 + OVCAR-8. The note with it: read-out: apparent Kd, compound concentrations: 100 nM and 1000 nM (sheet 'Samples'), n = 1.
Another assay has as its system CSNK2A1;CSNK2A3. Further details: species or system human, MV4-11 + K-562 + COLO205 + SK-N-BE2 + OVCAR-8. The settings on record: read-out: apparent Kd, n = 1.
The test system of a further assay is CSNK2A2. On the set-up: species or system human, MV4-11 + K-562 + COLO205 + SK-N-BE2 + OVCAR-8. The note with it: read-out: apparent Kd, compound concentrations: 100 nM and 1000 nM (sheet 'Samples'), n = 1.
A further assay has as its system ABL1. On the set-up: species or system human, MV4-11 + K-562 + COLO205 + SK-N-BE2 + OVCAR-8. The note with it: read-out: apparent Kd, n = 1.
For another assay, the system named is ABL2. On the set-up: species or system human, MV4-11 + K-562 + COLO205 + SK-N-BE2 + OVCAR-8. The note with it: read-out: apparent Kd, n = 1.
The test system of a further assay is BCR. Further details: species or system human, MV4-11 + K-562 + COLO205 + SK-N-BE2 + OVCAR-8. The settings on record: read-out: apparent Kd, n = 1.
Another assay relates to FRK. Further details: species or system human, MV4-11 + K-562 + COLO205 + SK-N-BE2 + OVCAR-8. The note with it: read-out: apparent Kd; compound concentrations:100 nM and 1000 nM (sheet 'Samples'); n = 1.
The next assay deals with FYN. Further details: species or system human, MV4-11 + K-562 + COLO205 + SK-N-BE2 + OVCAR-8. The settings on record: read-out: apparent Kd; compound concentrations:100 nM and 1000 nM (sheet 'Samples'); n = 1.
The subject of the next assay is GAK. On the set-up: species or system human, MV4-11 + K-562 + COLO205 + SK-N-BE2 + OVCAR-8. The note with it: read-out: apparent Kd, n = 1.
The subject of the next assay is HCK. Further details: species or system human, MV4-11 + K-562 + COLO205 + SK-N-BE2 + OVCAR-8. The note with it: read-out: apparent Kd; compound concentrations:100 nM and 1000 nM (sheet 'Samples'); n = 1.
For a further assay, the system named is LCK. On the set-up: species or system human, MV4-11 + K-562 + COLO205 + SK-N-BE2 + OVCAR-8. The note with it: read-out: apparent Kd; compound concentrations:100 nM and 1000 nM (sheet 'Samples'); n = 1.
Another assay has as its system PTK6. Further details: species or system human, MV4-11 + K-562 + COLO205 + SK-N-BE2 + OVCAR-8. The note with it: read-out: apparent Kd; compound concentrations:100 nM and 1000 nM (sheet 'Samples'); n = 1.
For another assay, the system named is RET. On the set-up: species or system human, MV4-11 + K-562 + COLO205 + SK-N-BE2 + OVCAR-8. The settings on record: read-out: apparent Kd, n = 1.
In a further assay the test system is RIPK2. Further details: species or system human, MV4-11 + K-562 + COLO205 + SK-N-BE2 + OVCAR-8. The note with it: read-out: apparent Kd, n = 1.
The subject of another assay is RIPK3. Further details: species or system human, MV4-11 + K-562 + COLO205 + SK-N-BE2 + OVCAR-8. The note with it: read-out: apparent Kd, n = 1.
Another assay has as its system YES1. Further details: species or system human, MV4-11 + K-562 + COLO205 + SK-N-BE2 + OVCAR-8. The note with it: read-out: apparent Kd; compound concentrations:100 nM and 1000 nM (sheet 'Samples'); n = 1.
[1] abbreviates: compound concentrations:100 nM and 1000 nM (sheet 'Samples').

Chain of Q6ZSR9 (Q6ZSR9 whole entry, looked up): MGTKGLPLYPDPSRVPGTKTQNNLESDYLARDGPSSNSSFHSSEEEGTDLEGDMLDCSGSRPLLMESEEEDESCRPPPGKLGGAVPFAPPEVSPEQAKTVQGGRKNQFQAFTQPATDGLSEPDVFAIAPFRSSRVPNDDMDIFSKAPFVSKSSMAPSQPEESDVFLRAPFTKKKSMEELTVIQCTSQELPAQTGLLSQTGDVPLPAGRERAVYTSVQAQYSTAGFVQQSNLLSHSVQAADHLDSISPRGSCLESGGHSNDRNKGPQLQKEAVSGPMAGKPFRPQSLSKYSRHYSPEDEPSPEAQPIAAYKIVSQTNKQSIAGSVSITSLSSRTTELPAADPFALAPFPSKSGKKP

For the molecule `COc1ccc(CNC(=O)NC2CCN(c3ccnc(Nc4cc(OC)c(OC)c(OC)c4)n3)C2)cc1` (stereo not shown) [GSK1379748A], the potency estimated from few doses is 1680 nM with AAK1 (compound concentrations: 100 nM and 1000 nM (sheet 'Samples'), CATDS: 0.347671640618193); 1710 nM with Q6ZSR9 (CATDS: 0.34499454920455003).

With `O=C1N=C(NCCc2cccc(Cl)c2)S/C1=C\c1ccc2ncccc2c1` [RO4509201-000], the potency estimated from few doses in the assay with AAK1 (compound concentrations: 100 nM and 1000 nM (sheet 'Samples'), CATDS: 5.6248629663802403E-2) was 1640 nM; in the assay with CLK1 (CATDS: 0.11223755313714801), 275 nM; in the assay on CLK4 (CATDS: 0.15614566648302999) it was 153 nM; in the assay with CSNK2A1;CSNK2A3 (compound concentrations: 100 nM and 1000 nM (sheet 'Samples'), CATDS: 0.170383689424982) it was 133 nM; with CSNK2A2 (CATDS: 0.201313292648233), 103 nM.

Regarding `O=C1N=C(NCc2ccccc2Cl)S/C1=C\c1ccc2ncccc2c1` [RO4506917-000], the potency estimated from few doses with AAK1 (compound concentrations: 100 nM and 1000 nM (sheet 'Samples'), CATDS: 0.11408276718016799) is 696 nM; with CLK1 (CATDS: 0.13615422717459799) it was 443 nM; in the assay with CLK4 (CATDS: 0.16237253930463899), 307 nM; with CSNK2A1;CSNK2A3 (compound concentrations: 100 nM and 1000 nM (sheet 'Samples'), CATDS: 0.21358904197946299) it was 190 nM; in the assay on CSNK2A2 (CATDS: 0.17001055355195799) it was 281 nM; in the assay with Q6ZSR9 (CATDS: 9.7347252089560202E-2), 1190 nM.

On to `CCN(CC)CCOc1ccc(Nc2ncc3cc(-c4c(Cl)cccc4Cl)c(=O)n(C)c3n2)cc1` [SB-601273], for which the potency estimated from few doses is 72.7 nM in the assay on ABL1 (setting [1]); 8.98 nM in the assay on ABL2 (setting [1]); 5.53 nM in the assay on BCR (setting [1]); 103 nM in the assay on FRK; 130 nM with FYN; 55.4 nM in the assay with GAK (setting [1]). For the same molecule, the potency estimated from few doses with HCK was 299 nM; in the assay on LCK, 39 nM; in the assay on PTK6, 224 nM; with RET (setting [1]), 167 nM; in the assay on RIPK2 (setting [1]), 19.4 nM; in the assay with RIPK3 (setting [1]), 765 nM. The potency estimated from few doses with YES1 was 80.1 nM.

As for `Cc1cccc(Nc2nc(NCCN)ncc2C(N)=O)c1` [GSK1292139B], the potency estimated from few doses in the assay on AAK1 (compound concentrations: 100 nM and 1000 nM (sheet 'Samples'), CATDS: 0.21003536001632001) is 164 nM; in the assay with Q6ZSR9 (CATDS: 0.320838512301937) it was 88 nM.

For `Cc1cccc(-c2cc(-c3c[nH]nc3-c3ccccn3)ccn2)c1` [GW679395X], the potency estimated from few doses with CSNK2A1;CSNK2A3 (setting [1]) was 2120 nM; with FYN, 1290 nM; in the assay with LCK, 1330 nM.

Consider `COc1cccc(-n2ncc3c(N/N=C/c4ccc(C(=O)NCCN(C)C)cc4)ncnc32)c1.Cl` [GW784307A], for which the potency estimated from few doses with ABL1 (compound concentrations: 100 nM and 1000 nM (sheet 'Samples'), CATDS: 7.2174093506066003E-2) was 114 nM; in the assay with ABL2 (compound concentrations: 100 nM and 1000 nM (sheet 'Samples'), CATDS: 3.8634429049696897E-2) it was 479 nM; in the assay on BCR (compound concentrations: 100 nM and 1000 nM (sheet 'Samples'), CATDS: 0.110130424240114), 53.4 nM; with CLK1 (CATDS: 2.9878019560437799E-2), 1060 nM; in the assay with CLK4 (CATDS: 3.0333782570854902E-2), 1010 nM; in the assay on CSNK2A1;CSNK2A3 (compound concentrations: 100 nM and 1000 nM (sheet 'Samples'), CATDS: 5.2102189470279198E-2), 227 nM. Moreover, the potency estimated from few doses was 80.9 nM in the assay with CSNK2A2 (CATDS: 8.6711561514054597E-2); 1160 nM in the assay on GAK (compound concentrations: 100 nM and 1000 nM (sheet 'Samples'), CATDS: 2.92049494926887E-2).

In the case of `Nc1nc(-c2cccnc2)c(-c2ccnc3ccccc23)s1` [GW684083X], the potency estimated from few doses with AAK1 (setting [1]) is 1960 nM; in the assay with GAK (setting [1]), 1430 nM.

As to `COc1ccccc1CNC1=NC(=O)/C(=C/c2ccc3ncccc3c2)S1` [RO4503315-000], the potency estimated from few doses in the assay with AAK1 (compound concentrations: 100 nM and 1000 nM (sheet 'Samples'), CATDS: 7.6030940071323702E-2) was 908 nM; in the assay with CLK1 (CATDS: 0.30628277203205201) it was 30.8 nM; in the assay with CLK4 (CATDS: 0.47450505844259699), 14.8 nM; in the assay with CSNK2A1;CSNK2A3 (compound concentrations: 100 nM and 1000 nM (sheet 'Samples'), CATDS: 0.129899516900844), 197 nM; in the assay on CSNK2A2 (CATDS: 0.121862828094444), 231 nM; in the assay with Q6ZSR9 (CATDS: 7.7270195347091397E-2) it was 858 nM.

In the case of `O=C1N=C(NCC(CO)c2ccccc2)S/C1=C\c1ccc2ncccc2c1` (stereo not shown) [RO4582641-000], the potency estimated from few doses is 89.4 nM in the assay with AAK1 (compound concentrations: 100 nM and 1000 nM (sheet 'Samples'), CATDS: 0.17753366584660099); 79.6 nM in the assay with CLK1 (CATDS: 0.190725453373879); 590 nM with CLK4 (CATDS: 7.8741262727809305E-2); 140 nM with CSNK2A1;CSNK2A3 (compound concentrations: 100 nM and 1000 nM (sheet 'Samples'), CATDS: 0.138008161076002); 167 nM in the assay on CSNK2A2 (CATDS: 0.126393310474474); 97.6 nM in the assay with Q6ZSR9 (CATDS: 0.16856489309537501). In the assay on RIPK2 (compound concentrations: 100 nM and 1000 nM (sheet 'Samples'), CATDS: 7.9715899202970897E-2), the potency estimated from few doses is 565 nM.

With `Cc1ccc(O)cc1Nc1ccnc2cc(-c3ccccn3)ccc12.Cl` [GW440139A], the potency estimated from few doses in the assay with ABL1 (compound concentrations: 100 nM and 1000 nM (sheet 'Samples'), CATDS: 2.9086276614824699E-2) is 609 nM; in the assay with ABL2 (compound concentrations: 100 nM and 1000 nM (sheet 'Samples'), CATDS: 3.5730235281971501E-2) it was 238 nM; in the assay on BCR (compound concentrations: 100 nM and 1000 nM (sheet 'Samples'), CATDS: 6.7644332106689603E-2), 40.7 nM; in the assay on GAK (compound concentrations: 100 nM and 1000 nM (sheet 'Samples'), CATDS: 4.3663241287780298E-2), 121 nM; with RET (compound concentrations: 100 nM and 1000 nM (sheet 'Samples'), CATDS: 4.9371716156535399E-2), 85.8 nM; with RIPK2 (compound concentrations: 100 nM and 1000 nM (sheet 'Samples'), CATDS: 3.9139887822916601E-2) it was 171 nM. Also, the potency estimated from few doses in the assay on RIPK3 (compound concentrations: 100 nM and 1000 nM (sheet 'Samples'), CATDS: 4.4642127518175201E-2) was 114 nM.
